Reference: the supplement of paper PMC9023506
Where a name gives a salt, the structure may show the parent alone.

Test system: Danio rerio larvae (5 dpf)
Experiment: optomotor response to green moving lines, difference vs DMSO (percentage points (treated minus DMSO)); higher = more of the behaviour than the DMSO vehicle control
Details: 10 µM; exposure time: 3 h pre-incubation + 3 h imaging
Experimental: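 5-dpf wild-type zebrafish larvae were imaged in 96-well plates. They were treated with 190 Tocris FDA-approved drugs at 10 µM (1 µl/ml DMSO) for 3 h before and 3 h during imaging at 28.5 °C, 48 larvae per drug. Automated image analysis gave % time moving and optomotor responses. Values are drug group mean minus DMSO vehicle mean (n=844), in percentage points, for 10 behaviours.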

Row | SMILES | optomotor response to green moving lines
1 | Cn1nnc2c(C(N)=O)ncn2c1=O [Temozolomide] | -1.84
2 | CCOc1ccccc1OCCN[C@H](C)Cc1ccc(OC)c(S(N)(=O)=O)c1 [Tamsulosin hydrochloride] | -11.6
3 | CCN(Cc1ccncc1)C(=O)C(CO)c1ccccc1 (stereo not given) [Tropicamide] | -4.16
4 | CC[C@H](C)C(=O)O[C@H]1C[C@@H](C)C=C2C=C[C@H](C)[C@H](CC[C@@H]3C[C@@H](O)CC(=O)O3)[C@H]21 [Lovastatin] | -3.13
5 | Cc1nc(Nc2ncc(C(=O)Nc3c(C)cccc3Cl)s2)cc(N2CCN(CCO)CC2)n1 [Dasatinib] | -4.87
6 | O=C(NCC1CCCCN1)c1cc(OCC(F)(F)F)ccc1OCC(F)(F)F (stereo not given) [Flecainide acetate] | 18.1
7 | COCCc1ccc(OCC(O)CNC(C)C)cc1 (stereo not given) [Metoprolol tartrate] | 0.682
8 | CC1(C)O[C@@H]2[C@@H](CO[C@@]3(COS(N)(=O)=O)OC(C)(C)O[C@@H]23)O1 [Topiramate] | -1.84
9 | CO[C@H]1/C=C/O[C@@]2(C)Oc3c(C)c(O)c4c(O)c(c5c(nc6cc(C)ccn65)c4c3C2=O)NC(=O)/C(C)=C\C=C\[C@H](C)[C@H](O)[C@@H](C)[C@@H](O)[C@@H](C)[C@H](OC(C)=O)[C@@H]1C [Rifaximin] | 0.563
10 | Nc1nc(Cl)nc2c1ncn2[C@@H]1O[C@H](CO)[C@@H](O)[C@@H]1F [Clofarabine] | 7.3
11 | Brc1c(NC2=NCCN2)ccc2nccnc12 | 10.3
12 | CNS(=O)(=O)Cc1ccc2[nH]cc(CCN(C)C)c2c1 [Sumatriptan succinate] | 3.74
13 | CCCCCCCN(CC)CCCC(O)c1ccc(NS(C)(=O)=O)cc1 (stereo not given) [Ibutilide hemifumarate] | 4.88
14 | Nc1ccn([C@@H]2O[C@H](CO)[C@@H](O)C2(F)F)c(=O)n1 [Gemcitabine hydrochloride] | 0.29
15 | COc1ccccc1OCCNCC(O)COc1cccc2[nH]c3ccccc3c12 (stereo not given) [Carvedilol] | -14.2
16 | CCCc1nc2c(C)cc(-c3nc4ccccc4n3C)cc2n1Cc1ccc(-c2ccccc2C(=O)O)cc1 [Telmisartan] | -3.99
17 | CN1CCC[C@@H]1CCO[C@](C)(c1ccccc1)c1ccc(Cl)cc1 [Clemastine fumarate] | 4.02
18 | COc1cccc2c1C(=O)c1c(O)c3c(c(O)c1C2=O)C[C@@](O)(C(=O)CO)C[C@@H]3O[C@H]1C[C@H](N)[C@H](O)[C@H](C)O1 [Doxorubicin hydrochloride] | -8.47
19 | CCOC(=O)N1CCC(=C2c3ccc(Cl)cc3CCc3cccnc32)CC1 [Loratidine] | -5.38
20 | CCCCC(=O)N(Cc1ccc(-c2ccccc2-c2nnn[nH]2)cc1)[C@H](C(=O)O)C(C)C [Valsartan] | 4.22

Row | SMILES | optomotor response to green moving lines
21 | O=C(O)CCCc1ccccc1 [Sodium 4-Phenylbutyrate] | -2.96
22 | Cc1ccccc1C(=O)Nc1ccc(C(=O)N2CCCC(O)c3cc(Cl)ccc32)c(C)c1 (stereo not given) [Tolvaptan] | 10.3
23 | CCc1nc(N)nc(N)c1-c1ccc(Cl)cc1 [Pyrimethamine] | 6.72
24 | COC(c1ccccc1)(c1ccccc1)[C@H](Oc1nc(C)cc(C)n1)C(=O)O [Ambrisentan] | -4.71
25 | CCCCNc1cc(C(=O)O)cc(S(N)(=O)=O)c1Oc1ccccc1 [Bumetanide] | 5.17
26 | C#C[C@]1(O)CC[C@H]2[C@@H]3CCC4=CC(=O)CC[C@@H]4[C@H]3CC[C@@]21CC [Levonorgestrel] | 5.26
27 | C[C@]12CC[C@@H]3c4ccc(O)cc4C[C@@H](CCCCCCCCC[S+]([O-])CCCC(F)(F)C(F)(F)F)[C@H]3[C@@H]1CC[C@@H]2O (stereo not given in full) | -7.68
28 | Cc1ccc(N(CC2=NCCN2)c2cccc(O)c2)cc1 [Phentolamine Mesylate] | 5.31
29 | OCCN(CCO)c1nc(N2CCCCC2)c2nc(N(CCO)CCO)nc(N3CCCCC3)c2n1 [Dipyridamole] | 5.01
30 | CC[C@H]1OC(=O)[C@H](C)[C@@H](O[C@H]2C[C@@](C)(OC)[C@@H](O)[C@H](C)O2)[C@H](C)[C@@H](O[C@@H]2O[C@H](C)C[C@H](N(C)C)[C@H]2O)[C@](C)(O)C[C@@H](C)CN(C)[C@H](C)[C@@H](O)[C@]1(C)O [Azithromycin] | -4.27
31 | Clc1ccc2nsnc2c1NC1=NCCN1 [Tizanidine hydrochloride] | -0.817
32 | Cc1cccc(C)c1OCC(C)N (stereo not given) [Mexiletine hydrochloride] | -1.17
33 | CCCc1nc(C(C)(C)O)c(C(=O)O)n1Cc1ccc(-c2ccccc2-c2nnn[nH]2)cc1 [Olmesartan] | -2.59
34 | CC(C)C(=O)OCC(=O)[C@@]12O[C@H](C3CCCCC3)O[C@@H]1C[C@H]1[C@@H]3CCC4=CC(=O)C=C[C@]4(C)[C@H]3[C@@H](O)C[C@@]12C [Ciclesonide] | -7.98
35 | Cc1ccc(O)c([C@H](CCN(C(C)C)C(C)C)c2ccccc2)c1 [Tolterodine L-tartrate] | 0.477
36 | CC1=Nc2ccc(Cl)cc2S(=O)(=O)N1 [Diazoxide] | 7.27
37 | CC(C)(C(=O)O)c1ccc(C(O)CCCN2CCC(C(O)(c3ccccc3)c3ccccc3)CC2)cc1 (stereo not given) [Fexofenadine hydrochloride] | 3.69
38 | C[C@H]1C[C@@H]2[C@H]([C@@H](O)C[C@@]3(C)[C@H]2CC[C@]3(O)C(=O)CO)[C@@]2(C)C=CC(=O)C=C12 [Methylprednisolone] | 5.3
39 | C[C@]12CCC(=O)C=C1CC[C@@H]1[C@@H]2[C@@H](O)C[C@@]2(C)[C@H]1CC[C@]2(O)C(=O)CO [Hydrocortisone] | 10.5
40 | C/C(O)=C(\C#N)C(=O)Nc1ccc(C(F)(F)F)cc1 [Teriflunomide] | -10.8
